# USP2a inh: blocks human ubiquitin-specific protease USP2a; O75604; USP2a enzymatic assay, qHTS inhibition; Potency, µM (titrated, usually from 38.3 µM), actives largely listed as inhibitors; 0.1% of 60,000 active; also: nearly all actives have a fitted effect of over 60% in size
# Target sequence (O75604 whole entry, looked up): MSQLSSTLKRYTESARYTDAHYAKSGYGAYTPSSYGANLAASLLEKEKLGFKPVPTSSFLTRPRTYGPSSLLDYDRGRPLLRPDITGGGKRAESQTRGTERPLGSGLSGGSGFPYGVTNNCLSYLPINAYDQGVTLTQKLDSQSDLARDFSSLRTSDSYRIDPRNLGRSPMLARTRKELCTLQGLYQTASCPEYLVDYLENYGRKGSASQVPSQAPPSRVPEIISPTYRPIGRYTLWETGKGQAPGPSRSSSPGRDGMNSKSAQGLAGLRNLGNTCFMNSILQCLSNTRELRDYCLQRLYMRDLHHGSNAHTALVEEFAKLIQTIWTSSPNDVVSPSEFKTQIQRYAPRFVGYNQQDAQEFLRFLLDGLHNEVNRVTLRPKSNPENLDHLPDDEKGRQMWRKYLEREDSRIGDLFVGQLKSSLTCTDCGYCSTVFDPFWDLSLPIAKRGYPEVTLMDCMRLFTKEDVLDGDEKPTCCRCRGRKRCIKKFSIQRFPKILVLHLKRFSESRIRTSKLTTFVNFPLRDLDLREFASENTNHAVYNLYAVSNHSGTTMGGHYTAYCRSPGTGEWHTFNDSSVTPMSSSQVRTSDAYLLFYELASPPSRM
#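 USP2 core (20 nM final) was preincubated with compound for 30 min at RT in 20 mM Tris-HCl pH 8.0, 2 mM CaCl2, 2 mM beta-mercaptoethanol; Ub-PLA2 (20 nM) plus NBD C6-HPC (20 uM) then added, fluorescence read after 2.5 h.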
# Casp7 inh: caspase-7 (human) inhibition, allosteric or competitive. recombinant caspase-7, Ac-DEVD-AFC fluorescence rate. Potency, µM (top dose mostly 57.5 µM), usual class: inhibitors. 0.02% of 75,000 active. AID 889; active = well fitted inhibition curve with a large enough effect in the main read-out, with a control signal flat, not every such curve was filed as active; inconclusive = small, poorly fitted or top-dose-only effect, or a change in a side signal
# CRE Fsk mod: modulators of forskolin-stimulated CRE signaling in CHO cells. 2.5% of 71,000 active. Potency, µM (titrated, usually from 38.2 µM), hits mostly activators. AID 662. CHO CRE-bla reporter (cAMP response element driving beta-lactamase), forskolin EC10, beta-lactamase ratio; active = well fitted activation curve with a large enough effect in the signal ratio, with a control signal flat, not every such curve was filed as active; inconclusive = small, poorly fitted or top-dose-only effect, or effect the other way, or a change in a side signal; the % refers to the signal ratio
#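 Reporter-gene assay: CHO cells with beta-lactamase behind cAMP responsive elements, co-treated with compound and EC10 NKH 477 for 3 hours at 37 degrees Celsius. Activity came from the 460/530 nm CCF4 emission ratio.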
# HEK293 cAMP cs: parental HEK293 cAMP activation (counter-screen) | parental HEK293 CNG cAMP sensor, membrane potential fluorescence | Potency, µM (highest dose often 57.1 µM), most hits filed as activators | 2.5% of 73,000 active | AID 938; also: nearly all actives have a fitted effect of over 55% in size
#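 Parental HEK 293 cells stably expressing a cAMP-gated CNG channel were loaded with membrane potential dye containing 100 uM RO 20-1724 for 60 min. Compound added for 30 min; depolarization read as fluorescence intensity at 590 nm.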
# TSHR ag: TSH receptor (human) agonism. P16473. HEK293-CNG-TSHR cells (CNG channel as cAMP sensor), membrane potential dye, cAMP. Potency, µM (series often up to 57.1 µM), usual class: activators. 0.48% of 73,000 active. AID 926; active = well fitted activation curve with a large enough effect in the main read-out, with a control signal flat, not every such curve was filed as active; inconclusive = small, poorly fitted or top-dose-only effect, or a change in a side signal; inactive = no such curve, though single readings can be large or run the other way; reference of the percent scale not stated here;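 also: the control signal comes from parental cells without the receptor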
#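 HEK 293 cells stably expressing TSHR and a modified CNG channel, with CNG-only parental cells as counterscreen, were preloaded 60 min at room temperature with membrane potential dye containing 100 uM RO 20-1724. Compound exposure was 30 min, and depolarization was read as fluorescence at 590 nm.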
# Caspase-1 inhib: caspase-1 (human) inhibition, allosteric or competitive; Caspase-1 enzyme, Ac-WEHD-AFC fluorogenic rate; Potency, µM (titrated, usually from 57.5 µM), most hits filed as inhibitors; 0.03% of 75,000 active; AID 900
# Numbers stand for hits; 0 = inactive; ? = inconclusive; - = no result given; ! = not active in a repeat; [ ] = another dose, or the depositor's remark. Most compounds without a hit are left out; they make up all but 5% or so of the library. Unless noted, calls follow the shape of the dose curve; as a rule, active = well fitted curve in the direction sought with a large enough effect; inconclusive = small, poorly fitted or top-dose-only effect, or another doubt; inactive = no such curve, though single readings can be large; an effect the other way counts as inactive or inconclusive.
SMILES,USP2a inh,Casp7 inh,CRE Fsk mod,HEK293 cAMP cs,TSHR ag,Caspase-1 inhib
O=C(c1ccco1)N1CCC2(CC1)CN(Cc1cc(C(F)(F)F)cc(C(F)(F)F)c1)C2,0,0,0,15.8µM,?,0
COc1cccc(Nc2cc(C)nc3nc(C)nn23)c1,-,0,13µM,0,0,0
COc1ccc(OC)c(Nc2cc(C)nc3nc(C)nn23)c1,-,0,?,0,0,0
CCC(C)n1cnc2c(c1=O)c1nc3ccccc3nc1n2Cc1ccc2c(c1)OCO2 (stereo unspecified),0,0,16µM,0,0,0
FC(F)(F)c1ccccc1-c1ccc2ncnc(NCc3cccnc3)c2c1,0,0,?,?,?,0
Nc1nc2ccc(OC(F)(F)F)cc2s1,0,0,12.6µM!,0,0,0
CCC(=O)c1ccc(OCC(=O)O)cc1,0,0,0,0,0,0
CN(C)c1ccc(-c2nccc(Nc3ccc(F)cc3)n2)cc1,0,0,?,0,0,?
O=C(c1cccc(F)c1)N1CCC2(CC1)CN(c1ccc(-c3ccccc3)cc1)C2,0,0,0,0,0,0
Cc1noc(C)c1CN1C(=O)NC(Cc2ccccc2)(Cc2ccccc2)C1=O,0,0,?,0,25.1µM,0
O=C1c2ccccc2C(=O)N1Cc1nc(-c2ccncc2)no1,0,0,0,0,0,0
Cc1nonc1NC(=O)CSc1nc(C2CCCCC2)nc2ccccc12,0,0,0,25µM,?,0
CC(C)c1cc(C(F)(F)F)nc(NNc2nc(C(C)C)cc(C(F)(F)F)n2)n1,-,0[11.5 µM],0[7.6 µM],5.01µM,?,0[11.5 µM]
CC(=O)N1CCCc2cc(S(=O)(=O)N(C)CCC#N)ccc21,0,0,0,0,0,0
C[C@@H](N)/C(N)=N/O,-,0[11.5 µM],0[7.6 µM],0[11.4 µM],0[11.4 µM],0[11.5 µM]
CCn1c2ccccc2c2nnc(SCc3ccc(C(=O)OC)o3)nc21,0,0,2µM,?,?,0
O=C(O)[C@@H]1[C@@H](C(=O)Nc2ccccc2)[C@@H]2C=C[C@@H]1O2,-,0[11.5 µM],0[7.6 µM],0[11.4 µM],0[11.4 µM],0[11.5 µM]
COc1ccc(COC(=O)N/N=C2/C[C@@H](O)[C@@H](O)[C@@H]3[C@@H]4C(=O)N(Cc5ccccc5)C(=O)[C@H]4CC[C@@H]23)cc1,-,0[11.5 µM],-,0[11.4 µM],0[11.4 µM],0[11.5 µM]
COCCn1c(=O)c(-c2cccc(Cl)c2)nc2cncnc21,0,0,?,0,0,?
CCNc1nc(NCC)nc(Oc2ccc(OCC)nn2)n1,0[7.66 µM],0,?,0[11.4 µM],0[11.4 µM],0
CCn1c2ccccc2c2nnc(SCCCn3c(=O)[nH]c4ccccc43)nc21,0[7.66 µM],0,?,0[11.4 µM],0[11.4 µM],0
c1ccc2c(c1)c1ccccc1n2Cn1c2ccccc2c2ccccc21,-,0[11.5 µM],0[7.6 µM],0[11.4 µM],0[11.4 µM],0[11.5 µM]
Cc1ccc([C@@H](O)c2cnc(C)n2Cc2ccccc2)cc1,-,0[11.5 µM],?,0[11.4 µM],0[11.4 µM],0[11.5 µM]
CC1=NNC(=S)NCCCN2CCN(CCCNC(=S)NN=C(C)C=NNC(=S)NCCCN3CCN(CCCNC(=S)NN=C1)CC3)CC2,-,0[11.5 µM],0[7.6 µM],0[11.4 µM],0[11.4 µM],0[11.5 µM]
Cc1cc(-c2ccccc2)c(C#N)c(N)n1,0,0,13µM,0,0,?
SMILES,USP2a inh,Casp7 inh,CRE Fsk mod,HEK293 cAMP cs,TSHR ag,Caspase-1 inhib
COc1ccc(-c2nc3cnc(N(C)C)nc3n(C)c2=O)cc1,0,?,2µM,0[0.457 µM],0,-
CN(C)c1ccc(-c2ccc3ncnc(N(C)C)c3c2)cc1,0,?,10µM,0,0,-
CCOC(=O)c1ccc(Oc2nc(SC)nc(N(C)C)n2)cc1,0[7.66 µM],0,?,3.16µM,?,0
NC(=S)c1ccc[n+]([C@@H]2O[C@@H](COP(=O)([O-])OP(=O)(O)OC[C@@H]3O[C@@H](n4cnc5c(N)ncnc54)[C@@H](OP(=O)(O)O)[C@H]3O)[C@@H](O)[C@H]2O)c1,0,0,0,?,?,0
COc1cc(-c2nc3oc4ccccc4c(=O)c3c(=O)n2Cc2ccco2)cc(OC)c1OC,0,0,2.5µM,0,0,0
COc1ccc(-c2nc3cnc(N(C)C)nc3n(C[C@H]3CCCO3)c2=O)cc1,0,?,2µM,0,0,-
O=P(O)(O)O[C@@H]1O[C@H](CO)[C@@H](O)[C@H](O)[C@@H]1O,-,0[11.5 µM],0[7.6 µM],0[11.4 µM],0[11.4 µM],0[11.5 µM]

# Source: PubChem (National Center for Advancing Translational Sciences (NCATS))
